Laboratory results: PubChem BioAssay (NCATS)
Results filed as inconclusive are left out. Calls of active or inactive are those of the source. Calls follow the shape of the dose curve; as a rule, active = well fitted curve in the direction sought with a large enough effect; inconclusive = small, poorly fitted or top-dose-only effect, or another doubt; inactive = no such curve, though single readings can be large; an effect the other way counts as inactive or inconclusive.

biological target: Methanococcus maripaludis chaperonin (MmCpn) (UniProt Q6LX38); test: High-Throughput Screening for Modulators of Cytosolic Chaperonin Activity: MmCpn Primary Screen (AID 488978); settings: Purified MmCpn ATPase activity, ADP HTRF detection, 10 min; series mostly up to 76.9 µM; activity change, negative = inhibition: at the top concentration;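 also: 50 nM MmCpn enzyme hydrolysing 30 µM ATP at 37 °C; 0% is about no effect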
Method in brief: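 Steps: chaperonin 50 nM final; add compound, 5 min RT; start with ATP, 30 uM final; hold 10 min at 37C; add ADP Transcreener HTRF reagent, 5 min; read ex 320, em 590 and 665 nm.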

Methanococcus maripaludis chaperonin (MmCpn), sequence (Q6LX38 1-543): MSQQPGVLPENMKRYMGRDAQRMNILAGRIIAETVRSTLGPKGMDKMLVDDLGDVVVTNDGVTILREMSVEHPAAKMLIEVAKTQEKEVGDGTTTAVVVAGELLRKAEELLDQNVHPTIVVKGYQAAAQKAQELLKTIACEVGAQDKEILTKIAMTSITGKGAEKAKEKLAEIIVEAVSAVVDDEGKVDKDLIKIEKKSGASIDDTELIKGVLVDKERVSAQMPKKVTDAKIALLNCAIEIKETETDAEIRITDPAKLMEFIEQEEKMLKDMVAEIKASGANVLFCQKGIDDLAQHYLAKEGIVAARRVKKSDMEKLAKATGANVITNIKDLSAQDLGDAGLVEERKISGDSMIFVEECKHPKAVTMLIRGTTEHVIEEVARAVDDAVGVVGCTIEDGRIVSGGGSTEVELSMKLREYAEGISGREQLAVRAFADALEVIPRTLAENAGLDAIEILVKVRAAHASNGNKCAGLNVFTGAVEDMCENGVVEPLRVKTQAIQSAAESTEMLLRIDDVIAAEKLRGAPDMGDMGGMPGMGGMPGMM

| Structure (SMILES) | activity change, negative = inhibition |
| --- | --- |
| CNc1ccc2oc(C[C@H]3O[C@@]4(CC[C@H]3C)O[C@H]([C@H](C)C(=O)c3ccc[nH]3)[C@H](C)C[C@H]4C)nc2c1C(=O)O | -3.68% (inactive) |
| CN1CC[C@@]2(C)c3cc(OC(=O)Nc4ccccc4)ccc3N(C)[C@@H]12 | -1.03% (inactive) |
| COC(=O)N1CCN(C(=O)Cc2ccc(Cl)c(Cl)c2)C(CN2CCCC2)C1 (configuration not stated) | 2.07% (inactive) |
| CCNC(=O)[C@H]1O[C@@H](n2cnc3c(N)ncnc32)[C@H](O)[C@@H]1O | -4.52% (inactive) |
| C[C@H](N)Cc1cccc(C(F)(F)F)c1 | -2.9% (inactive) |
| CCCN1CCc2cccc3c2[C@H]1Cc1ccc(O)c(O)c1-3 | -0.459% (inactive) |
| CC(N)Cc1c[nH]c2ccc(O)cc12 (configuration not stated) | -6.42% (inactive) |
| CCOC(=O)c1ncn2c1[C@@H]1CCCN1C(=O)c1cc(OC)ccc1-2 | 1.25% (inactive) |
| CCN1C[C@@]2(COC)C3[C@@H](OC)C4[C@@H]1C3([C@@H]1C[C@]3(O)[C@H](OC(=O)c5ccccc5)[C@@H]1[C@]4(OC(C)=O)[C@@H](O)[C@@H]3OC)[C@H](OC)C[C@H]2O | 0.345% (inactive) |
| C[N+](C)(C)CC#CCN1CCCC1=O | -2.17% (inactive) |
| CCCN(CCC)[C@@H]1CCc2cccc(O)c2C1 | 0.879% (inactive) |

biological target: Transient receptor potential cation channel subfamily V member 1 (Homo sapiens) (UniProt Q8NER1); test: HTS Assay for Compounds that Act as Enhancers of the Vanilloid Receptor 1 (AID 488979); settings: TRPV1-expressing cells, enhancer of channel activity; series mostly up to 41.7 µM; activity change, positive = enhancement: at the top concentration; also: 0% is about no effect
Method in brief: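 TRPV1 cells loaded with Fluo-8 calcium dye; compound added and Ca2+ signal (ex 480/em 520 nm) followed 3 min, then capsaicin at EC20 added and read 2 more min to detect enhancement.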

Transient receptor potential cation channel subfamily V member 1 (Homo sapiens), sequence (Q8NER1 whole entry, looked up): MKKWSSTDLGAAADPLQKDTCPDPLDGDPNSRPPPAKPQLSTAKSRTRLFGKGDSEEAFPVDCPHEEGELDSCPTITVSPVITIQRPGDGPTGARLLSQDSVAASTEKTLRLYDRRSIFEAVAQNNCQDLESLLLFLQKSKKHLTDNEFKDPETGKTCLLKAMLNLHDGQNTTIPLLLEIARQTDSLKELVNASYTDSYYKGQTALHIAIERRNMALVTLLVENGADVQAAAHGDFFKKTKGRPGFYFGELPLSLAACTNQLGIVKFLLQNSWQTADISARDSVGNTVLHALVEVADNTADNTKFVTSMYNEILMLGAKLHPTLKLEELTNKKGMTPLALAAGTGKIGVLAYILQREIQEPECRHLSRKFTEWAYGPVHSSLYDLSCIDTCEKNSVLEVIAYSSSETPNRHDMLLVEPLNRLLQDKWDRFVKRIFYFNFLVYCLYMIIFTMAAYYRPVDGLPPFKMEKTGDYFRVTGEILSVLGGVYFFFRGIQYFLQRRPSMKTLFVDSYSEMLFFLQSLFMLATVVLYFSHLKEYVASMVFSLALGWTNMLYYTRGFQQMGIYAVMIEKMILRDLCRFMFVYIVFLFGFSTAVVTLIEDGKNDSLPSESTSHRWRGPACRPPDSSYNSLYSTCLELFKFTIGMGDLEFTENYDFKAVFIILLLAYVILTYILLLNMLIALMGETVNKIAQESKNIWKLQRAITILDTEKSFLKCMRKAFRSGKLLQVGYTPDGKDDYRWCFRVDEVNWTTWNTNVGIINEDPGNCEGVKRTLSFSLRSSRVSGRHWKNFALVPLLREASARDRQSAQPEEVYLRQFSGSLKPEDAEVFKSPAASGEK

| Structure (SMILES) | activity change, positive = enhancement |
| --- | --- |
| CC1OC1P(=O)(O)O (configuration not stated) | 5.27% (inactive) |
| CNC(=O)OCC[N+](C)(C)C | -3.77% (inactive) |
| O=P(O)(O)C(Cl)(Cl)P(=O)(O)O | 3.6% (inactive) |
| CC(C)CC(NP(=O)(O)O[C@@H]1O[C@@H](C)[C@H](O)[C@@H](O)[C@H]1O)C(=O)NC(Cc1c[nH]c2ccccc12)C(=O)O (some centres not stated) | 3.8% (inactive) |
| CCCN1CCCC2Cc3[nH]ncc3CC21 (configuration not stated) | 0.644% (inactive) |
| N#CC(C#N)=Cc1cc(O)c(O)c(O)c1 | 10.7% (inactive) |
| C[N+]1(C)CCC(OC(=O)C(c2ccccc2)c2ccccc2)CC1 | 0.817% (inactive) |
| COc1ccc2c(c1OC)C(=O)OC2C1c2cc3c(cc2CCN1C)OCO3 (configuration not stated) | 2.77% (inactive) |

biological target: Thyrotropin receptor (Homo sapiens) (UniProt P16473); test: qHTS Assay for Antagonists of the Thyroid Stimulating Hormone Receptor (AID 488980); settings: TSHR-expressing cells, cAMP antagonist read-out; series mostly up to 57.5 µM; activity, negative = inhibition: at the top concentration; also: 0% is about no effect
Method in brief: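 Readout is cAMP by HTRF competition between cellular cAMP and cAMP-d2 for a cryptate-labelled antibody. Antagonism was assessed in TSHR-transfected HEK293 cells stimulated with 4 nM TSH (EC80, final) in the presence of RO 20-1724.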

Thyrotropin receptor (Homo sapiens), sequence (P16473 whole entry, looked up): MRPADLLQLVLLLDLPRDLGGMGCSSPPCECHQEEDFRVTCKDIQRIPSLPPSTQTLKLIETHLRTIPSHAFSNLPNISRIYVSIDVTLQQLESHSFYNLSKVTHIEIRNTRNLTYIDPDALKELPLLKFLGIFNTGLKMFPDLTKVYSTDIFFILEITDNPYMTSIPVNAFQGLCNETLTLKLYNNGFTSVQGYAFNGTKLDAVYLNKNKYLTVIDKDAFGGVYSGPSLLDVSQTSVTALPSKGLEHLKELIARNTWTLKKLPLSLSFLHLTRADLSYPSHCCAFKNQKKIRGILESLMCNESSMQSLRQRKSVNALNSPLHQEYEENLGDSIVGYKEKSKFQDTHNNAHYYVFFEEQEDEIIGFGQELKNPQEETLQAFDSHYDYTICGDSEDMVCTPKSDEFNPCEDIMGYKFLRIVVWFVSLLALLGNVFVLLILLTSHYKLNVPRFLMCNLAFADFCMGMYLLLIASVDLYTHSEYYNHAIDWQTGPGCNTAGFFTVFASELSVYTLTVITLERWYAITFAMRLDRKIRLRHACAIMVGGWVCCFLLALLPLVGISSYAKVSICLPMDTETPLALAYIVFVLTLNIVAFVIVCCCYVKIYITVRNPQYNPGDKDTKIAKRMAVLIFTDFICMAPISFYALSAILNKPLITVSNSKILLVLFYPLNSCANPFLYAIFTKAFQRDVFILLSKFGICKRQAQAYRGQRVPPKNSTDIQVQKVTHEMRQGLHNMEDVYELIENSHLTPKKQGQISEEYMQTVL

| Structure (SMILES) | activity, negative = inhibition |
| --- | --- |
| CC1OC1P(=O)(O)O (configuration not stated) | -0.603% (inactive) |
| CC(C)CC(NP(=O)(O)O[C@@H]1O[C@@H](C)[C@H](O)[C@@H](O)[C@H]1O)C(=O)NC(Cc1c[nH]c2ccccc12)C(=O)O (some centres not stated) | -0.579% (inactive) |
| CCCN1CCCC2Cc3[nH]ncc3CC21 (configuration not stated) | -1.71% (inactive) |
| N#CC(C#N)=Cc1cc(O)c(O)c(O)c1 | -2.14% (inactive) |

biological target: D(1A) dopamine receptor (Homo sapiens) (UniProt P21728); test: HTS Assay for Allosteric Agonists of the Human D1 Dopamine Receptor: Primary Screen for Agonists (AID 488981); settings: Inducible HEK293 T-REx D1 cells, calcium-flux fluorescence, 180 s kinetic; series mostly up to 41.8 µM; activation: at the top concentration; also: potency is read from the fitted curve at half-maximal effect; as to activation: 0% is about no effect
Method in brief: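 Tetracycline-induced HEK293 Trex D1 cells with forced coupling to calcium, loaded with no-wash calcium dye; kinetic fluorescence read 180 s after compound addition for agonism, then a further 180 s after an EC20 dopamine challenge for potentiation.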

D(1A) dopamine receptor (Homo sapiens), sequence (P21728 whole entry, looked up): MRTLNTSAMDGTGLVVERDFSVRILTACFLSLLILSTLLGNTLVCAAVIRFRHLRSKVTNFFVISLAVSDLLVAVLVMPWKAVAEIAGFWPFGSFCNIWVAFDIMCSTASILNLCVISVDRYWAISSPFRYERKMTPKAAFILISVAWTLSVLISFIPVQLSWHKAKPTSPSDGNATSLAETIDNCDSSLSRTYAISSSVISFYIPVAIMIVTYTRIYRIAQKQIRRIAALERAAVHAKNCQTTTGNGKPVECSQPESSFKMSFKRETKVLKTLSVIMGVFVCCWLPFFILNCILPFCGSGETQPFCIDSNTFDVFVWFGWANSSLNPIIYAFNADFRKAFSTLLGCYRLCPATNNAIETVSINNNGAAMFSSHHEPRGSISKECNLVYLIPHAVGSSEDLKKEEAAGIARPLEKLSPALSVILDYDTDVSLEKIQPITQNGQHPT

| Structure (SMILES) | Potency | activation |
| --- | --- | --- |
| CNc1ccc2oc(C[C@H]3O[C@@]4(CC[C@H]3C)O[C@H]([C@H](C)C(=O)c3ccc[nH]3)[C@H](C)C[C@H]4C)nc2c1C(=O)O | 0.398 µM (active) | – |
| CN1CC[C@@]2(C)c3cc(OC(=O)Nc4ccccc4)ccc3N(C)[C@@H]12 | – | -0.0529% (inactive) |
| COC(=O)N1CCN(C(=O)Cc2ccc(Cl)c(Cl)c2)C(CN2CCCC2)C1 (configuration not stated) | – | 9.84% (inactive) |
| CCNC(=O)[C@H]1O[C@@H](n2cnc3c(N)ncnc32)[C@H](O)[C@@H]1O | – | 0.106% (inactive) |
| C[C@H](N)Cc1cccc(C(F)(F)F)c1 | – | 5.18% (inactive) |
| CC(N)Cc1c[nH]c2ccc(O)cc12 (configuration not stated) | – | -0.529% (inactive) |
| CCOC(=O)c1ncn2c1[C@@H]1CCCN1C(=O)c1cc(OC)ccc1-2 | – | -0.846% (inactive) |
| CCN1C[C@@]2(COC)C3[C@@H](OC)C4[C@@H]1C3([C@@H]1C[C@]3(O)[C@H](OC(=O)c5ccccc5)[C@@H]1[C@]4(OC(C)=O)[C@@H](O)[C@@H]3OC)[C@H](OC)C[C@H]2O | – | -0.159% (inactive) |
| CCCN(CCC)[C@@H]1CCc2cccc(O)c2C1 | – | 1.8% (inactive) |

biological target: D(1A) dopamine receptor (Homo sapiens) (UniProt P21728); test: HTS Assay for Allosteric Agonists of the Human D1 Dopamine Receptor: Primary Screen for Antagonists (AID 488983); settings: D1 receptor cell assay, antagonist mode, qHTS titration; series mostly up to 41.8 µM; activity change, negative = inhibition: at the top concentration;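 also: calcium flux response to an EC80 dopamine challenge measured with no-wash dye; % is scaled to controls: 0 for no effect and ±100 for the full control effect; nearly all actives have a fitted effect of over 65% in size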
Method in brief: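 Tetracycline-induced HEK293 T-REx D1 line, force-coupled to calcium flux, read with no-wash calcium dye. Compound added after 10 s baseline, read 180 s for agonism, then EC80 dopamine added and read a further 180 s.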

| Structure (SMILES) | activity change, negative = inhibition |
| --- | --- |
| CN1CC[C@@]2(C)c3cc(OC(=O)Nc4ccccc4)ccc3N(C)[C@@H]12 | -19.6% (inactive) |
| COC(=O)N1CCN(C(=O)Cc2ccc(Cl)c(Cl)c2)C(CN2CCCC2)C1 (configuration not stated) | -8.29% (inactive) |
| CCNC(=O)[C@H]1O[C@@H](n2cnc3c(N)ncnc32)[C@H](O)[C@@H]1O | -6.46% (inactive) |
| C[C@H](N)Cc1cccc(C(F)(F)F)c1 | 5.24% (inactive) |
| CCOC(=O)c1ncn2c1[C@@H]1CCCN1C(=O)c1cc(OC)ccc1-2 | -4.63% (inactive) |
| CCN1C[C@@]2(COC)C3[C@@H](OC)C4[C@@H]1C3([C@@H]1C[C@]3(O)[C@H](OC(=O)c5ccccc5)[C@@H]1[C@]4(OC(C)=O)[C@@H](O)[C@@H]3OC)[C@H](OC)C[C@H]2O | 10.1% (inactive) |
| C[N+](C)(C)CC#CCN1CCCC1=O | 16.5% (inactive) |
| CCCN(CCC)[C@@H]1CCc2cccc(O)c2C1 | -0.389% (inactive) |

biological target: ATP-dependent 6-phosphofructokinase (Trypanosoma brucei brucei) (UniProt O15648); test: qHTS Assay to Find Inhibitors of T. brucei phosphofructokinase: hit validation (AID 492961); also: potency is read from the fitted curve at half-maximal effect;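 as to activity change, negative = inhibition: luminescence reports ADP formed as PFK phosphorylates fructose-6-phosphate with ATP; % is scaled to controls: 0 for no effect and ±100 for the full control effect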; settings: T. brucei PFK, ADP-Glo luminescence; series mostly up to 51.4 µM; activity change, negative = inhibition: at the top concentration
Method in brief: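 Compounds titrated; %activity normalized to 0x and 1x enzyme controls, curve-fitted. Readout: ADP-Glo luminescence after 45 min room-temperature reaction of 1.25 nM PFK, 0.1 mM ATP, 0.5 mM F6P, pH 8.0.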

ATP-dependent 6-phosphofructokinase (Trypanosoma brucei brucei), sequence (O15648 whole entry, looked up): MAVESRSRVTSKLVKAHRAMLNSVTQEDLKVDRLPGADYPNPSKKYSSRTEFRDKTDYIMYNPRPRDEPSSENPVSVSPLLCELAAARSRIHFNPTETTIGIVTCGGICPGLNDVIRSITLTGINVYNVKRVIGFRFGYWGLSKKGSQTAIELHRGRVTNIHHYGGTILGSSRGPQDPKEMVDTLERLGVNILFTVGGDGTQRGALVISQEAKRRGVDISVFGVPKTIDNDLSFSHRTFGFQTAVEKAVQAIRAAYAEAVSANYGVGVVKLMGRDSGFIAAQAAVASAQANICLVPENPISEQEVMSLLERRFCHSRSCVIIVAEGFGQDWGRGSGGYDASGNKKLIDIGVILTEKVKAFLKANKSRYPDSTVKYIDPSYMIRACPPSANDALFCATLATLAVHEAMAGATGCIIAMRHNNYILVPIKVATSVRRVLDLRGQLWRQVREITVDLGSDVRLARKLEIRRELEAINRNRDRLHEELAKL

| Structure (SMILES) | activity change, negative = inhibition | Potency |
| --- | --- | --- |
| O=[N+]([O-])c1ccc(F)c([N+](=O)[O-])c1 | -10.7% (inactive) | – |
| CC(=O)OO | -2.08% (inactive) | – |
| C#CC(C)(O)CC (configuration not stated) | -4.22% (inactive) | – |
| O=Cc1ccco1 | -18.1% (inactive) | – |
| Oc1cccc[c]1[Hg][Cl] | – | 5.62 µM (active) |
| FC(F)OC(F)(F)C(F)Cl (configuration not stated) | 5.78% (inactive) | – |
| CCC(=O)O[C@@](Cc1ccccc1)(c1ccccc1)[C@@H](C)CN(C)C | 13.3% [at 24.3 µM] (inactive) | – |
| F/C(COc1ccc2c(c1)[nH]c1ccccc12)=C1/CN2CCC1CC2 | 0% (inactive) | – |
| O=C(CCl)c1ccc(Oc2ccc(C(=O)CCl)cc2)cc1 | -6.06% (inactive) | – |
| CNC(=O)OCC[N+](C)(C)C | 9.7% (inactive) | – |
| CN1c2ccccc2C(NCCCCCCC(=O)O)c2ccc(Cl)cc2S1(=O)=O (configuration not stated) | 5.9% (inactive) | – |
| ClC(Cl)(Cl)Cl | 1.38% (inactive) | – |
| O=P(O)(O)C(Cl)(Cl)P(=O)(O)O | -9.53% (inactive) | – |
| CN1CCCC(=C(c2cccs2)c2cccs2)C1 | -2.16% (inactive) | – |
| O=S(=O)(O)c1cc(O)ccc1O | 18.2% [at 24.3 µM] (inactive) | – |
| N#CC(C#N)=Cc1cc(O)c(O)c(O)c1 | -6.78% (inactive) | – |
| CC(C)Nc1ccc(Nc2ccccc2)cc1 | -18.4% (inactive) | – |
| OC(c1ccccc1)(c1ccccc1)C1CN2CCC1CC2 (configuration not stated) | 0% (inactive) | – |
| CCC1(c2ccccc2)C(=O)NC(=O)NC1=O | 3.48% (inactive) | – |
| O=C1CN(O)C(c2ccccc2)=c2cc(Cl)ccc2=N1 | -9.27% (inactive) | – |
| CC[N+](C)(CC)CCOC(=O)C(O)(c1ccccc1)c1ccccc1 | -0.444% (inactive) | – |
| CCC1(c2ccccc2)C(=O)NC(=O)N(C)C1=O (configuration not stated) | -2.32% (inactive) | – |
